Reference: PubChem BioAssay AID1159580 (chemical genetic matrix, 2015)
Screen size: about 5,500 compounds; about 2,000 (36%) were called active. Inconclusive results (about 18%) are left out. Rule as the data show it: active = normalized growth mostly below about 0.91 (no sharp cut-off); inconclusive = no clear call, values can overlap the other calls; inactive = mostly above about 0.92. Some of the results follow.

Test: chemical genetic growth profiling, strain panel (AID 1159580);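 also: tested at 20 µM; growth read once vehicle control cultures reached saturation at 30 °C; 1 = growth at the plate median or of vehicle wells; lower values mean less growth of the strain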
Details: growth OD

Measured: normalized growth

CC1O[C@@H](Oc2c(-c3ccc(O)c(O)c3)oc3cc(O)cc(O)c3c2=O)[C@H](O)[C@H](O)[C@H]1O (some centres not stated)
inactive: S. cerevisiae deletion strains, locus YJR075W, strain HOC1, stronger effect = lower value 0.996 | S. cerevisiae deletion strains, locus YKL009W, strain mrt4, stronger effect = lower value 1.11 | S. cerevisiae deletion strains, locus YKL068W, stronger effect = lower value 0.972 | S. cerevisiae deletion strains, locus YKL085W, strain MDH1 (second series), stronger effect = lower value 1.03 | S. cerevisiae deletion strains, locus YKL085W, strain MDH1, stronger effect = lower value 1.03 | S. cerevisiae deletion strains, locus YKL160W, strain elf1, stronger effect = lower value 0.994 | S. cerevisiae deletion strains, locus YKL190W, strain CNB1, stronger effect = lower value 0.998 | S. cerevisiae deletion strains, locus YKR001C, strain vps1, stronger effect = lower value 0.989 | S. cerevisiae deletion strains, locus YKR026C, strain gcn3, stronger effect = lower value 0.983 | S. cerevisiae deletion strains, locus YKR091W, strain srl3, stronger effect = lower value 0.993 | S. cerevisiae deletion strains, locus YLL001W, strain dnm1, stronger effect = lower value 0.986 | S. cerevisiae deletion strains, locus YLL026W, stronger effect = lower value 0.996 | S. cerevisiae deletion strains, locus YLL041C, strain sdh2, stronger effect = lower value 0.997 | S. cerevisiae deletion strains, locus YLR027C, strain aat2, stronger effect = lower value 0.98 | S. cerevisiae deletion strains, locus YLR039C, strain RIC1, stronger effect = lower value 0.974 | S. cerevisiae deletion strains, locus YLR058C, strain SHM2, stronger effect = lower value 0.999 | S. cerevisiae deletion strains, locus YLR102C, strain apc9, stronger effect = lower value 0.984 | S. cerevisiae deletion strains, locus YLR113W, strain HOG1, stronger effect = lower value 0.958 | S. cerevisiae deletion strains, locus YLR221C, strain rsa3, stronger effect = lower value 0.989 | S. cerevisiae deletion strains, locus YLR258W, strain gsy2, stronger effect = lower value 1 | S. cerevisiae deletion strains, locus YLR262C, strain YPT6 (second series), stronger effect = lower value 1.01 | S. cerevisiae deletion strains, locus YLR262C, strain YPT6, stronger effect = lower value 0.992 | S. cerevisiae deletion strains, locus YLR268W, strain sec22, stronger effect = lower value 0.948 | S. cerevisiae deletion strains, locus YLR320W, strain mms22, stronger effect = lower value 0.991 | S. cerevisiae deletion strains, locus YLR330W, strain CHS5, stronger effect = lower value 0.99 | S. cerevisiae deletion strains, locus YLR342W, strain FKS1 (second series), stronger effect = lower value 1.04 | S. cerevisiae deletion strains, locus YLR342W, strain FKS1, stronger effect = lower value 0.984 | S. cerevisiae deletion strains, locus YLR357W, strain rsc2, stronger effect = lower value 0.969 | S. cerevisiae deletion strains, locus YLR370C, strain arc18, stronger effect = lower value 0.989 | S. cerevisiae deletion strains, locus YLR371W, strain rom2, stronger effect = lower value 0.992 | S. cerevisiae deletion strains, locus YLR384C, strain iki3, stronger effect = lower value 0.994 | S. cerevisiae deletion strains, locus YLR418C, strain cdc73, stronger effect = lower value 0.993 | S. cerevisiae deletion strains, locus YML016C, strain PPZ1, stronger effect = lower value 1 | S. cerevisiae deletion strains, locus YML032C, strain rad52, stronger effect = lower value 0.99 | S. cerevisiae deletion strains, locus YML120C, strain ndi1, stronger effect = lower value 1 | S. cerevisiae deletion strains, locus YML124C, strain tub3, stronger effect = lower value 0.985 | S. cerevisiae deletion strains, locus YMR058W, strain fet3, stronger effect = lower value 0.99 | S. cerevisiae deletion strains, locus YMR078C, strain ctf18, stronger effect = lower value 0.988 | S. cerevisiae deletion strains, locus YMR125W, strain sto1, stronger effect = lower value 0.981 | S. cerevisiae deletion strains, locus YMR129W, stronger effect = lower value 0.982 | S. cerevisiae deletion strains, locus YMR205C, strain PFK2, stronger effect = lower value 0.986 | S. cerevisiae deletion strains, locus YMR223W, strain ubp8, stronger effect = lower value 1.03 | S. cerevisiae deletion strains, locus YMR231W, strain pep5, stronger effect = lower value 0.974 | S. cerevisiae deletion strains, locus YMR263W, strain SAP30, stronger effect = lower value 0.992 | S. cerevisiae deletion strains, locus YMR307W, strain GAS1, stronger effect = lower value 1.1 | S. cerevisiae deletion strains, locus YNL067W, strain RPL9B, stronger effect = lower value 0.975 | S. cerevisiae deletion strains, locus YNL071W, strain lat1, stronger effect = lower value 0.992 | S. cerevisiae deletion strains, locus YNL128W, strain TEP1, stronger effect = lower value 0.986 | S. cerevisiae deletion strains, locus YNL153C, strain GIM3, stronger effect = lower value 0.991 | S. cerevisiae deletion strains, locus YNL183C, strain NPR1, stronger effect = lower value 0.919 | S. cerevisiae deletion strains, locus YNL209W, strain ssb2, stronger effect = lower value 0.984 | S. cerevisiae deletion strains, locus YNL233W, strain BNI4, stronger effect = lower value 0.985 | S. cerevisiae deletion strains, locus YNL248C, strain rpa49, stronger effect = lower value 0.989 | S. cerevisiae deletion strains, locus YNL250W, strain rad50, stronger effect = lower value 0.983 | S. cerevisiae deletion strains, locus YNL271C, strain bni1, stronger effect = lower value 0.984 | S. cerevisiae deletion strains, locus YNL298W, strain CLA4, stronger effect = lower value 0.991 | S. cerevisiae deletion strains, locus YNL307C, strain MCK1, stronger effect = lower value 0.997 | S. cerevisiae deletion strains, locus YNL322C, strain KRE1 (second series), stronger effect = lower value 0.988 | S. cerevisiae deletion strains, locus YNL322C, strain KRE1, stronger effect = lower value 0.984 | S. cerevisiae deletion strains, locus YNR049C, strain mso1, stronger effect = lower value 0.986 | S. cerevisiae deletion strains, locus YNR052C, strain pop2, stronger effect = lower value 0.98 | S. cerevisiae deletion strains, locus YOL006C, strain TOP1, stronger effect = lower value 0.955 | S. cerevisiae deletion strains, locus YOL012C, strain htz1 0.762 | S. cerevisiae deletion strains, locus YOL147C, strain pex11, stronger effect = lower value 0.997 | S. cerevisiae deletion strains, locus YOR001W, strain rrp6, stronger effect = lower value 0.992 | S. cerevisiae deletion strains, locus YOR061W, strain CKA2, stronger effect = lower value 1 | S. cerevisiae deletion strains, locus YOR069W, strain VPS5, stronger effect = lower value 1 | S. cerevisiae deletion strains, locus YOR070C, strain gyp1, stronger effect = lower value 0.986 | S. cerevisiae deletion strains, locus YOR080W, strain dia2, stronger effect = lower value 0.988 | S. cerevisiae deletion strains, locus YOR083W, strain WHI5, stronger effect = lower value 0.995 | S. cerevisiae deletion strains, locus YOR106W, strain vam3, stronger effect = lower value 1.02 | S. cerevisiae deletion strains, locus YOR136W, strain idh2, stronger effect = lower value 0.986 | S. cerevisiae deletion strains, locus YOR144C, strain elg1, stronger effect = lower value 0.982 | S. cerevisiae deletion strains, locus YOR184W, strain ser1, stronger effect = lower value 1.01 | S. cerevisiae deletion strains, locus YOR231W, strain MKK1, stronger effect = lower value 0.942 | S. cerevisiae deletion strains, locus YOR265W, strain rbl2, stronger effect = lower value 0.992 | S. cerevisiae deletion strains, locus YOR270C, strain vph1, stronger effect = lower value 1.03 | S. cerevisiae deletion strains, locus YOR290C, strain snf2, stronger effect = lower value 0.995 | S. cerevisiae deletion strains, locus YOR316C, strain cot1, stronger effect = lower value 0.983 | S. cerevisiae deletion strains, locus YPL051W, strain arl3, stronger effect = lower value 0.983 | S. cerevisiae deletion strains, locus YPL055C, strain LGE1, stronger effect = lower value 0.974 | S. cerevisiae deletion strains, locus YPL078C, strain atp4, stronger effect = lower value 0.997 | S. cerevisiae deletion strains, locus YPL106C, strain sse1, stronger effect = lower value 0.971 | S. cerevisiae deletion strains, locus YPL240C, strain hsp82, stronger effect = lower value 1 | S. cerevisiae deletion strains, locus YPL241C, strain CIN2, stronger effect = lower value 1 | S. cerevisiae deletion strains, locus YPL256C, strain CLN2, stronger effect = lower value 0.927 | S. cerevisiae deletion strains, locus YPR119W, strain clb2, stronger effect = lower value 0.996 | S. cerevisiae deletion strains, locus YPR141C, strain kar3, stronger effect = lower value 0.975 | S. cerevisiae deletion strains, locus YPR163C, strain tif3, stronger effect = lower value 0.986 | S. cerevisiae deletion strains, locus YPR167C, strain met16, stronger effect = lower value 0.982 | S. cerevisiae deletion strains, strain wtn01, stronger effect = lower value 0.982 | S. cerevisiae strains, strain wild type, stronger effect = lower value 0.997
